Measured values as given in PubChem BioAssay AID463173 (ICCB-Longwood Screening Facility, Harvard Medical School, 2010).
Out of some 52,000 compounds screened, about 1,700 (3.3%) were called active. The list comes from a sample in which actives are over-represented; it also holds similar structures and randomly drawn compounds. A number with no mark means an inactive call. Cut-off read from the data, not from the text of the source: active = survival mostly below about 52% (no sharp cut-off); inactive = mostly above about 56%.

Test system: Wild type
Experiment: growth inhibition of S. aureus wild type versus tarO mutant, primary screen, teichoic acid synthesis inhibitors, RN4220, OD600 (AID 463173)
Settings: S. aureus RN4220 wild type/DeltatarO growth, OD600, 18 h, stronger effect = lower value, screened at 18.75 µg/mL (by protocol)

SMILES | survival
O=C(c1cn(CCOc2ccccc2F)c2ccccc12)C1CCCCC1 | 3% (active)
COc1cc2ncc(C(=O)c3ccc(C)cc3)c(N3CCCCC3)c2cc1OC | 2% (active)
Cc1ccccc1NC(=O)c1c(NC(=O)c2ccco2)sc2c1CCC(C(C)(C)C)C2 (stereo unspecified) | 75%
Cc1sc(-n2cccc2)c(C(C)NC(=O)Nc2ccccc2Cl)c1C (stereo unspecified) | 77%
Cc1ccccc1CSc1nc2cc(C(=O)NC3CCCC3)ccc2c(=O)n1Cc1ccccc1 | 94%
CCOC(=O)c1ccc(N2C(=O)c3n[nH]c(C)c3C2c2ccc(CC)cc2)cc1 (stereo unspecified) | 82%
CC1CCCCN1CCCNC(=O)c1ccc2c(c1)sc1nc(-c3ccc(F)cc3)cn12 (stereo unspecified) | 26%
CCS(=O)(=O)c1ccc(C(=O)N2CCN(c3nc4c(OC)ccc(C)c4s3)CC2)cc1 | 91%
CCOc1ccccc1CNC(=O)c1ccc(Cn2c(SCc3ccccc3)nc3cccnc32)cc1 | 69%
COc1ccc(NC(=O)c2c(NC(=O)c3ccncc3)sc3c2CCC(C(C)(C)C)C3)cc1 (stereo unspecified) | 47%
COC(=O)c1cccnc1-n1c(=O)c2cccnc2n(CC(=O)Nc2ccccc2F)c1=O | 84%
COc1ccc(CNC(=O)CCC2N=C3c4ccccc4N=C(SCc4ccc(F)cc4)N3C2=O)cc1 (stereo unspecified) | 82%
Cc1cccc(Cn2c(CN3CCC(C(=O)NCCc4ccccc4)CC3)cc3ccccc32)c1 | 128%
CCOC(=O)c1c(C)[nH]c(C)c1S(=O)(=O)NCC(=O)Nc1cc(C)ccc1OC | 75%
COC(=O)c1cc(-c2ccccc2)sc1N | 116%
COc1ccc(CNC(=O)c2cc3c(=O)n(Cc4cccs4)ccc3nc2C)cc1 | 10% (active)
COc1ccc(NC(=O)c2ccc(-c3nc(COc4ccccc4)c(C)o3)cc2)cc1 | 84%
COc1cccc(-c2nnc(SCC(=O)N3CCc4ccccc43)o2)c1 | 69%
CC(C)c1ccc(NC(=O)c2cc3c(=O)oc4ccccc4c3s2)cc1 | 87%
COc1ccccc1C(=O)Nc1ccccc1OCc1cc(=O)n2c(C)csc2n1 | 81%
COc1ccc(OC)c(CNC(=O)c2c(C)oc3ncn(C)c(=O)c23)c1 | 70%
Cc1cccc(C(=O)n2nc(C)c(S(=O)(=O)N3CCOCC3)c2C)c1 | 89%
COc1ccc(C)c2sc(N3CCN(C(=O)c4cccc(F)c4)CC3)nc12 | 133%

SMILES | survival
Cc1cn2c(=O)cc(COC(=O)c3cccc(NC(=O)c4ccc(C(C)(C)C)cc4)c3)nc2s1 | 101%
CCCN(C(=O)CCc1nc(-c2ccc(C)cc2)no1)c1ccc(OCC)cc1 | 0% (active)
O=C(Nc1ccc(C(=O)N2CCN(c3ccc(F)cc3)CC2)cc1)c1nsc2ccccc12 | 55%
COc1ccc(NS(=O)(=O)c2ccc3c(c2)n(C)c(=O)c(=O)n3C)cc1Cl | 77%
O=C(CSc1nc2c([nH]c3ccccc32)c(=O)n1-c1ccccc1)N1CCCCCC1 | 78%
O=C(CN1C(=O)CSC1=O)NC1CCCCC1 | 104%
CCOc1ccc(NC(=O)/C=C\C(=O)N(c2ccc(C(C)C)cc2)C(C(=O)NCc2ccco2)c2ccc(F)cc2)cc1 (stereo unspecified) | 51%
COc1ccc(NC(=O)CC2C(=O)N(c3ccccc3)C(=O)N2C2CCCCC2)cc1 (stereo unspecified) | 70%
CONc1nc(NC(C)(C)C)nc(OCC#N)n1 | 102%
Cc1oc(-c2ccc(Cl)cc2)nc1CS(=O)CC(=O)N1CCN(c2cccc(C(F)(F)F)c2)CC1 (stereo unspecified) | 80%
O=C(NCC1CCCO1)C1CC(=O)N(c2ccccc2)C1 (stereo unspecified) | 123%
COc1ccc(Cl)cc1NC(=O)Cn1nnc(C(=O)NCc2ccc3c(c2)OCO3)c1N | 81%
CCn1c(=O)c2cc(C(=O)N(CCCOC(C)C)Cc3ccco3)sc2c2ccccc21 | 1% (active)
CC(=O)c1cccc(NC(=O)C2CCN(S(=O)(=O)c3ccc4c(c3)oc(=O)n4C)CC2)c1 | 90%
Cc1cccc(N2CCN(c3cc(C)nc4c(-c5ccc(Cl)cc5)c(C)nn34)CC2C)c1 (stereo unspecified) | 74%
CSc1ccc(CCNC(=O)c2c(C)oc3ncn(C)c(=O)c23)cc1 | -4% (active)
CCOc1ccc(N(CC)C(=O)c2cc3c(s2)-c2ccccc2OC3)cc1 | 88%
COc1ccc2cc(C(=O)NCc3ccc4c(c3)CCN4C(=O)c3ccc(C)cc3)[nH]c2c1 | 84%
CC(C)c1ccc(Nc2c(-c3ccsc3)nc3ccc(Cl)cn23)cc1 | 95%
COC(=O)c1c(NC(=O)COc2cc(C)ccc2C(C)C)sc2c1CCC(C)C2 (stereo unspecified) | 66%
CCOc1ccc(-c2ncnn2-c2sc3c(c2C#N)CCCCC3)cc1 | 3% (active)
Cc1ccc(NC(=O)N2CCC(CN3CCC(C)CC3)CC2)cc1F | 82%
Cc1ccc(F)cc1NC(=O)CCc1c(C)nn(-c2ccc(N3CCOCC3)nn2)c1C | 113%

SMILES | survival
COc1ccc2c(c1)c1c(c(=O)n(CCc3ccccc3)c(=O)n1Cc1ccc(F)cc1)n2C | 1% (active)
O=C(NCC(c1cccs1)S(=O)(=O)c1cccs1)c1ccccc1 (stereo unspecified) | 70%
COc1ccc(CCNC(=O)c2cc3c(s2)-c2c(C)cccc2OC3)c(OC)c1 | 103%
CCCOc1ccc(C2C(=O)N(C3CCCCC3)CC(=O)N2C2CCCCC2)cc1OC (stereo unspecified) | 77%
Cc1ccc(Cn2c(CNS(=O)(=O)c3ccc(Cl)s3)nc3cccnc32)cc1 | 136%
Cc1cccc(N2CCN(C(=O)c3noc4c3COc3ccc(C)cc3-4)CC2C)c1 (stereo unspecified) | 80%
COc1cc2c(=O)c(C(=O)c3ccc(C)c(C)c3)cn(Cc3ccccc3F)c2cc1OC | 127%
CC1CCN(C(=O)Cn2cc(SCC(=O)NCc3ccccc3)c3ccccc32)CC1 | 86%
Cc1ccc2sc(N3CCN(C(=O)C4COc5ccccc5O4)CC3)nc2c1C (stereo unspecified) | 148%
CCCN1C(=O)c2ccccc2CC1(C)C(=O)NC1CCCCC1 (stereo unspecified) | 85%
COc1ccccc1N1CCN(C(=O)c2nc(-c3ccc(C)cc3)n3c2CCCCC3)CC1 | 85%
COc1ccc2ncc3c(-c4ccccc4)nn(-c4ccc(C)c(C)c4)c3c2c1 | 0% (active)
Cc1sc2ncn(CC(=O)Nc3cccc(C(F)(F)F)c3)c(=O)c2c1S(=O)(=O)N1CCN(C)CC1 | 75%
Cc1nn(-c2ccccc2)c2sc(C(=O)Nc3cccc(O)c3)cc12 | 43%
O=C(Cn1c(=O)nc(-c2ccccc2)c2ccccc21)NCc1ccccc1Cl | 73%
Cc1ccc(Nc2c(-c3cc(Br)ccc3F)nc3cc(C)ccn23)cc1 | 0% (active)
CCc1nn(CC(=O)NCC(C)c2ccccc2)c(=O)c2cc3c(OC)cccc3n12 (stereo unspecified) | 89%
CCOc1ccc(CCNC(=O)c2cnc3c(-c4ccc(F)cc4)c(C)nn3c2C)cc1OCC | 159%
COc1ccccc1CNS(=O)(=O)c1ccc(-c2cc(C(F)(F)F)on2)s1 | 73%
Cc1ccc(-n2cccn2)cc1 | 113%
CC(C)c1ccc2oc(-c3ccc(NC(=O)c4cc5ccccc5o4)cc3)nc2c1 | 61%
COc1ccc(-c2noc(COc3cc(C)ccc3C)n2)cc1OC | 0% (active)
COc1cccc(C(=O)N2c3ccc(C)cc3C(C)(c3ccccc3)CC2(C)C)c1 (stereo unspecified) | -2% (active)

SMILES | survival
CCc1cccc(NC(=O)CSc2nc3ccccc3nc2N2CCCCC2)c1 | -13% (active)
Cc1cccn2c(=O)c3cc(C(=O)Nc4ccc(Cl)c(Cl)c4)sc3nc12 | 71%
COCCCNC(=O)C(=O)NCC(c1ccc2c(c1)OCO2)N1CCOCC1 (stereo unspecified) | 87%
CC(C)NC(=O)CCC(=O)N1Cc2ccccc2Oc2ncccc21 | -2% (active)
Cc1ccc(NC(=O)Cn2cc3c(n2)CCCC3)c(Cl)c1 | 93%
CCOc1ccccc1CNC(=O)c1cnn(-c2ccc(C)cc2)c1-n1cccc1 | 10% (active)
CCOC(=O)CCc1c(C)nc2cc(-c3cc(OC)cc(OC)c3)[nH]n2c1=O | 74%
CCCCN(C)CCCNC(=O)C1CCN(S(=O)(=O)CCC)CC1 | 77%
CCOC(=O)c1ccc(NS(=O)(=O)c2cc(Br)cc3c2N(C(C)=O)C(C)C3)cc1 (stereo unspecified) | 83%
Cc1ccccc1NC(=O)c1c(NC(=O)c2ccccc2F)sc2c1CCC(C)C2 (stereo unspecified) | 82%
Cc1ccc(NS(=O)(=O)c2ccc3[nH]c4c(c3c2)CCCCC4)cc1 | 84%
CCOC(=O)c1c(NC(=O)c2noc3c2CC(C(C)(C)C)CC3)sc2c1CCCC2 (stereo unspecified) | 88%
CC(C)(C)OC(=O)N1CCC(c2c(C(=O)N3CCN(c4ncccn4)CC3)cnn2-c2ccc(F)cc2)CC1 | -1% (active)
CC1(C)CC(=O)C/C(=N\NC(=O)CCc2ccccc2)C1 | 122%
CCOc1ccccc1N1CC(c2nc3ccccc3n2CCCOc2ccccc2)CC1=O (stereo unspecified) | 58%
CCOc1ccc(NC(=O)c2ccc3nc(C(C)C)oc3c2)cc1 | 70%
CCC(=O)n1c2c(c3ccccc31)Nc1ccccc1N2 | 105%
CC1CCN(C(=O)CSc2c3c(nc4cc(Cl)ccc24)CCCC3)CC1 | 10% (active)
COc1ccc(Cn2c(SCc3ccc(C(=O)NCc4ccc(C)cc4)cc3)nc3cccnc32)cc1 | 85%
CCC(=O)Oc1c(Sc2ccc(C)cc2)c(C)nn1-c1ccccc1 | 55%
O=C(COc1ccc(F)cc1)Nc1cccc(OCc2cc(=O)n3ccccc3n2)c1 | 73%
Cc1ccc(C2CCN(C(=O)Nc3ccc(Cl)cc3)C2)cc1 (stereo unspecified) | 71%
